{
  "source": "patent US20220289795",
  "about": "“EFFICIENT METHOD FOR PREPARING PPR PROTEIN AND USE OF THE SAME” (EditForce, Inc., published 2022)",
  "data": [
    {"biological_target": "T1, v3.1_PPR14 (Artificial Sequence)", "T1 chain": "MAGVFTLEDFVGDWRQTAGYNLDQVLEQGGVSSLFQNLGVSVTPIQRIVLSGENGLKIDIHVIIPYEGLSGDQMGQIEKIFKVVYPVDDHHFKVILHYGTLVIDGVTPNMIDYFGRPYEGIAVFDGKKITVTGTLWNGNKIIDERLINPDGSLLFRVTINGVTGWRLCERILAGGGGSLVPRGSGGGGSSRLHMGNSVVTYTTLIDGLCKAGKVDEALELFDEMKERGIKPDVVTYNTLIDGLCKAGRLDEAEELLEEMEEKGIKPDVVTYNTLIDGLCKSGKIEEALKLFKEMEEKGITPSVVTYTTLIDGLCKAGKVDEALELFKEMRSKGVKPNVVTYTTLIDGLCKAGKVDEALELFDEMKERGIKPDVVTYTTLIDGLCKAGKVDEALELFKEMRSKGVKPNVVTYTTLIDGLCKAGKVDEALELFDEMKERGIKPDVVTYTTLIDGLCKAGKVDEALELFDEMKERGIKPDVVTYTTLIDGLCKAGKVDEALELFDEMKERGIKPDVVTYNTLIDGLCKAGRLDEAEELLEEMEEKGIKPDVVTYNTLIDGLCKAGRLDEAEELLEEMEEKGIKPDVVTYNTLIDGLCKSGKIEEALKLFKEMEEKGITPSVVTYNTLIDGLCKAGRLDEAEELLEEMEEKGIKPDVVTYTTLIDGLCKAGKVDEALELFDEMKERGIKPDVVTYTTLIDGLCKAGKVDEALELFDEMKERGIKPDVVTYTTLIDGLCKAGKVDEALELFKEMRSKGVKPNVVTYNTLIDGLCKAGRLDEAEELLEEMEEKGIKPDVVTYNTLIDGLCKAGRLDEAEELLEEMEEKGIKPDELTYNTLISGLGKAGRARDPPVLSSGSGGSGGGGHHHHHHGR", "assay": "RPB-ELISA", "settings": "tags: N-terminal luciferase, C-terminal 6xHis; label: 5'-biotin; ssRNA", "protocol": "RNA probes consisting of a designed 30-base sequence containing 18 bases of the target sequence and modified by biotinylation at the 5′ end (RNA_1, RNA_2, RNA_3, RNA_4, and RNA_5, SEQ ID NOS: 61 to 65) were synthesized (Grainer). To a streptavidin-coated plate (Thermo fisher), the 5′-end biotinylated RNA probes were added, reaction was allowed at room temperature for 30 minutes, and the plate was washed with a lysis buffer (20 mM Tris-HCl, pH 7.6, 150 mM NaCl, 5 mM MgCl₂, 0.5% NP-40, 1 mM DTT, 0.1% BSA). For background measurement, wells to which RNA was not added, but 100 μL of the lysis buffer, 1 μL of 100 mM DTT, and 1 μL of 40 unit/4 RNase inhibitor (Takara, 2313A) were added were also prepared. Then, 200 μL of a blocking buffer (20 mM Tris-HCl, pH 7.6, 150 mM NaCl, 5 mM MgCl₂, 0.5% NP-40, 1 mM DTT, 1% BSA) was added, and the plate surface was blocked at room temperature for 30 minutes. Then, 100 μL of E. coli lysate containing luciferase-fused PPR protein having a luminescence level of 1.5×10⁸ LU/μL was added to each well, and the binding reaction was allowed at room temperature for 30 minutes. The well was washed 5 times with 200 μL of a washing buffer (20 mM Tris-HCl, pH 7.6, 150 mM NaCl, 5 mM MgCl₂, 0.5% NP-40, 1 mM DTT). […] The background (luminescence signal value obtained with adding the PPR protein and without adding RNA) was subtracted from the luminescences of the samples to which a solution containing each RNA and PPR protein was added, and the obtained values were used as the binding powers between the PPR protein and RNA.\nBy using the V3.1 motif, PPR proteins for the same 23 kinds of target sequences were similarly prepared (SEQ ID NOS: 411 to 433 for the nucleotide sequences, and SEQ ID NOS: 434 to 456 for the amino acid sequences), and bindings of all the combinations were analyzed by using RPB-ELISA. The experimental method was the same as that used in Example 3.", "units": {"binding signal": "log2 luminescence"}, "values": [
      {"sequence": "GGUUAGAGAUACAGUGUG", "binding signal": 22.5},
      {"sequence": "GUGGGGGUGGUAGGAAAU", "binding signal": 20.1}
    ]}
  ]
}
